# PubChem BioAssay (NCI)
# Several values for one entry are separate records, joined by “and”; a condition that tells them apart may be missing. Equal entries are not always repeated. The panel holds about 83,000 compounds, 20% with a hit somewhere; the sample as a whole holds those more often.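 Note: values are percent growth. 100 is the growth of untreated cells, values between 100 and 0 indicate rising inhibition; between -100 and 0 indicates cell death.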 Activity calls are given as the source filed them. The calls were made as follows: active = growth percent below 10; inactive = the rest.
# Legend:
# Test in all cases: NCI-60 one-dose screen, 48 h (100 = growth as untreated, 0 = no growth, -100 = all killed)
# [1] = tested on: NCI-H23 lung
# [2] = tested on: NCI-H226 lung
# [3] = tested on: NCI-H322M lung
# [4] = tested on: HOP-62 NSCLC
# [5] = tested on: NCI-H460 lung
# [6] = tested on: HOP-92 NSCLC
# [7] = tested on: NCI-H522 lung
# [8] = tested on: A549/ATCC NSCLC
# [9] = tested on: 786-0 renal
# [10] = tested on: COLO 205 colon
smiles,measurement,setting,value
CC(C)(C)c1cc(NC(=O)Cc2ccc(-c3cnc4cc(-c5cnn(CCN6CCOCC6)c5)ccc4n3)cc2)no1,growth,[1]; 10 µM,26.4% (inactive)
same,growth,[1]; 30 µM,27.3% (inactive)
same,growth,[2]; 10 µM,10% (inactive)
same,growth,[2]; 30 µM,13.7% (inactive)
same,growth,[3]; 10 µM,24.9% (inactive)
same,growth,[3]; 30 µM,26.1% (inactive)
same,growth,[4]; 10 µM,17.1% (inactive)
same,growth,[4]; 30 µM,34.4% (inactive)
same,growth,[5]; 10 µM,11% (inactive)
same,growth,[5]; 30 µM,13% (inactive)
same,growth,[6]; 10 µM,-3.35% (active)
same,growth,[6]; 30 µM,-10.6% (active)
same,growth,[7]; 10 µM,20% (inactive)
same,growth,[7]; 30 µM,27% (inactive)
same,growth,[8]; 10 µM,24.3% (inactive)
same,growth,[8]; 30 µM,20.8% (inactive)
same,growth,[9]; 10 µM,18% (inactive)
same,growth,[9]; 30 µM,21.7% (inactive)
same,growth,[10]; 10 µM,9.61% (active)
same,growth,[10]; 30 µM,20.5% (inactive)
CCCCCn1sc(=O)n(Cc2ccc(CNC(=O)C(C)c3ccc(CC(C)C)cc3)cc2)c1=O (stereo not given),growth,[1]; 10 µM unless noted,102% (inactive) and -73.4% (active)
same,growth,[2]; 10 µM unless noted,94.3% (inactive) and 37.3% (inactive)
same,growth,[3]; 10 µM unless noted,99.5% (inactive) and 67.6% (inactive)
same,growth,[4]; 10 µM unless noted,99.1% (inactive) and -43.2% (active)
same,growth,[5]; 10 µM unless noted,102% (inactive) and 22.9% (inactive)
same,growth,[6]; 10 µM unless noted,73.6% (inactive) and -66.2% (active)
same,growth,[7]; 10 µM unless noted,85.4% (inactive) and -59.6% (active)
same,growth,[8]; 10 µM unless noted,97.4% (inactive) and -19.1% (active)
same,growth,[9]; 10 µM unless noted,95.8% (inactive) and -86.5% (active)
same,growth,[10]; 10 µM unless noted,122% (inactive) and -57.5% (active)
CC1=C[C@H]2c3c(c(O)c(O)c4oc5cc(O)cc(O)c5c(=O)c34)[C@H](c3cc(O)c(O)c4oc5cc(O)cc(O)c5c(=O)c34)[C@H]2C(C)(C)C1,growth,[1]; 10 µM unless noted,-5.6% (active) and -52.4% (active)
same,growth,[2]; 10 µM unless noted,2.7% (active) and -31.2% (active)
same,growth,[3]; 10 µM unless noted,12.1% (inactive) and -11.1% (active)
same,growth,[4]; 10 µM unless noted,-16.2% (active)
same,growth,[5]; 10 µM unless noted,-41.5% (active) and -57.7% (active)
same,growth,[6]; 10 µM unless noted,-8.6% (active) and -43.8% (active)
same,growth,[7]; 10 µM unless noted,-50.7% (active) and -52.7% (active)
same,growth,[8]; 10 µM unless noted,-10% (active) and -37.5% (active)
same,growth,[9]; 10 µM unless noted,-18.9% (active) and -42.3% (active)
same,growth,[10]; 10 µM unless noted,-44.6% (active)
Cc1cc(O)c(C(C)C)cc1N,growth,[1]; 10 µM unless noted,97.5% (inactive) and 92.7% (inactive)
same,growth,[2]; 10 µM unless noted,108% (inactive) and 93.1% (inactive)
same,growth,[3]; 10 µM unless noted,122% (inactive) and 102% (inactive)
same,growth,[4]; 10 µM unless noted,90% (inactive) and 109% (inactive)
same,growth,[5]; 10 µM unless noted,121% (inactive) and 103% (inactive)
same,growth,[6]; 10 µM unless noted,100% (inactive)
same,growth,[7]; 10 µM unless noted,82.5% (inactive) and 86.9% (inactive)
same,growth,[8]; 10 µM unless noted,109% (inactive) and 110% (inactive)
same,growth,[9]; 10 µM unless noted,97.2% (inactive) and 105% (inactive)
same,growth,[10]; 10 µM unless noted,130% (inactive) and 126% (inactive)
Nc1n[nH]c(=S)n1-c1ccc(Cl)cc1,growth,[1]; 10 µM unless noted,95.9% (inactive)
same,growth,[2]; 10 µM unless noted,93.9% (inactive)
same,growth,[3]; 10 µM unless noted,98.7% (inactive)
same,growth,[4]; 10 µM unless noted,94.5% (inactive)
same,growth,[5]; 10 µM unless noted,99.6% (inactive)
same,growth,[6]; 10 µM unless noted,85.9% (inactive)
same,growth,[7]; 10 µM unless noted,97.2% (inactive)
same,growth,[8]; 10 µM unless noted,100% (inactive)
same,growth,[9]; 10 µM unless noted,93.7% (inactive)
same,growth,[10]; 10 µM unless noted,117% (inactive)
COc1cc(C(=O)c2ccc3c(c2)OCO3)cc(OC)c1OC,growth,[1]; 10 µM unless noted,49.2% (inactive) and 40.8% (inactive)
same,growth,[2]; 10 µM unless noted,52.4% (inactive) and 72.9% (inactive)
same,growth,[3]; 10 µM unless noted,41% (inactive) and 55.4% (inactive)
same,growth,[4]; 10 µM unless noted,38.8% (inactive) and 41.6% (inactive)
same,growth,[5]; 10 µM unless noted,14.3% (inactive) and 10.9% (inactive)
same,growth,[6]; 10 µM unless noted,37.9% (inactive) and 62.8% (inactive)
same,growth,[7]; 10 µM unless noted,44.6% (inactive) and -30.4% (active)
same,growth,[8]; 10 µM unless noted,33.9% (inactive) and 34.9% (inactive)
same,growth,[9]; 10 µM unless noted,56.2% (inactive) and 46% (inactive)
same,growth,[10]; 10 µM unless noted,19.2% (inactive) and 20.8% (inactive)
CCN(CC)CCc1nc(-c2ccccc2)no1,growth,[1]; 10 µM unless noted,83.8% (inactive) and 102% (inactive)
same,growth,[2]; 10 µM unless noted,85.8% (inactive) and 104% (inactive)
same,growth,[3]; 10 µM unless noted,100% (inactive) and 102% (inactive)
same,growth,[4]; 10 µM unless noted,65.2% (inactive) and 98.6% (inactive)
same,growth,[5]; 10 µM unless noted,102% (inactive) and 113% (inactive)
same,growth,[6]; 10 µM unless noted,81.5% (inactive) and 109% (inactive)
same,growth,[7]; 10 µM unless noted,88.5% (inactive)
same,growth,[8]; 10 µM unless noted,97.5% (inactive) and 103% (inactive)
same,growth,[9]; 10 µM unless noted,89.5% (inactive) and 101% (inactive)
same,growth,[10]; 10 µM unless noted,109% (inactive)
